Molecules are shown by their SMILES. “And” between values parts separate entries of the source, which are not always exact repeats. Identical values can stand only once. Some compounds were tested as several samples or in several runs, with calls that do not always agree. The source made the active and inactive calls. Rule for the calls: active = hit-call score of the fitted dose curve at least 0.9, where 1 is the maximum; inactive = score below 0.9.

Read-out in the assay: Interleukin-8 (IL8), CXCL8 (gene 3576)
The assay can be described thus: BSK_LPS_IL8: BioMAP Diversity Plus: LPS Assay for Interleukin-8 (IL8) Biomarker Activity (AID 2283078). Conditions: primary human HUVEC with PBMC; actives raise or lower the signal. As to the method: BSK_LPS is a cell-based, multiplexed-readout assay that uses umbilical vein endothelium and peripheral blood mononuclear cells, a human vascular primary cell co-culture, with measurements taken at 24 hours after chemical dosing in a 96-well plate.BSK_LPS_IL8 is an assay component measured in the BSK_LPS assay. It measures IL-8 antibody related to regulation of gene expression using ELISA technology.Data from the assay component BSK_LPS_IL8 was analyzed into 1 assay endpoint. This assay endpoint, BSK_LPS_IL8, was analyzed with bidirectional fitting relative to DMSO as the negative control and baseline of activity. Using a type of binding reporter, gain or loss-of-signal activity can be used to understand changes in the signaling as they relate to the gene CXCL8. Furthermore, this assay endpoint can be referred to as a primary readout, because this assay has produced multiple assay endpoints where this one serves a signaling function. To generalize the intended target to other relatable targets, this assay endpoint is annotated to the cytokine intended target family, where the subfamily is interleukins.
The levels of cell surface (or secreted, indicated by the prefix "s") biomarker endpoints were measured by ELISA. Overt cytotoxicity to cells in confluent adherent cultures (all systems other than the BT system) was assessed by measuring total protein levels using sulforhodamine B (SRB) staining in parallel cultures at the time of biomarker measurements, indicated as SRB endpoints. For proliferation assays for adherent cell types, individual cell types are cultured at sub-confluence and relative cell numbers quantified by SRB staining at time points optimized for each system (48 h: 3C and CASM3C systems; 72 h: BT and HDF3CGF systems; 96 h: SAg system). SRB was performed by staining cells with 0.1% SRB after fixation with 10% TCA and reading wells at 560 nm.Viability and proliferation of PBMC (T cells) was quantified by Alamar Blue reduction for the SAg and BT systems. For PBMC viability (referred to as PBMC Cytotoxicity within the assay endpoint names), cells were plated (75,000/well in a 96-well plate) and then chemical samples added for 1 h before addition of activators, SEB and TSST-1 (20 ng/mL final concentration each). Cells were incubated for 90 h. Then, Alamar Blue (20 uL/well) (Invitrogen, Cat DAL1100) was added for 6 h, and the plates were read with a fluorescence microplate reader at 546/580 nm (excitation/emission). For PBMC proliferation, cells were plated and activated as above but incubated for only 16 h prior to addition of Alamar Blue. Plates were read after 6 h.
`Nc1nc(N)nc(-c2ccccc2)n1`: the result was inactive.

By AC50 is commonly meant the midpoint of the concentration-response curve, whichever way the signal moves. `c1ccc(Nc2cccc3ccccc23)cc1`: the AC50 is 24.5 µM (active) and 20 µM (active).

Regarding `COc1ccc(C(=O)c2ccccc2)c(O)c1`, the outcome was inactive.

In the case of `CCCCCCCO`, the result was inactive.

Consider `CC(C)c1cccc(C(C)C)c1N`, for which the result was inactive.

For `CCC1(C)C(=O)N(Cl)C(=O)N1Cl` (stereo not given), the result was inactive.

As to `CCCCCC1=CCCC1=O`, the outcome was inactive.

Consider `CC(C)CCCCCOC(=O)CS`, for which the result was inactive.

As to `c1ccc2sc(SSN3CCOCC3)nc2c1`, the result was inactive.

As to `CCNc1nc(NC(C)(C)C)nc(OC)n1`, the result was inactive.

Regarding `CC/C=C\C/C=C\C/C=C\CCCCCCCC(=O)OC`, the AC50 is 29 µM (active).

Consider `O=C(Cl)c1c(Cl)c(Cl)c(C(=O)Cl)c(Cl)c1Cl`, for which the outcome was inactive.

As to `CCCCCCC=O`, the outcome was inactive.

`O=C(O)C(F)(F)C(F)(F)C(F)(F)C(F)(F)C(=O)O`: the AC50 was 30 µM (active) and the result was inactive.

`CCCCCCCCCCCC(=O)N(C)CC(=O)O`: the result was inactive.

`C=CCCCCCCCCC=O`: the outcome was inactive.

Regarding `C[N+](C)(C)CCCNS(=O)(=O)C(F)(F)C(F)(F)C(F)(F)C(F)(F)C(F)(F)C(F)(F)C(F)(F)C(F)(F)F`, the AC50 is 31.3 µM (active) and 39.7 µM (active).

With `Oc1ccccc1Cc1ccccc1O`, the result was inactive.

In the case of `CCCCC1C(=O)N(c2ccccc2)N(c2ccccc2)C1=O`, the outcome was inactive.

On to `CC(CCC(=O)O)(c1ccc(O)cc1)c1ccc(O)cc1`, for which the result was inactive.

Regarding `C=CC(=O)OCC(C)OCC(C)OCC(C)OC(=O)C=C` (stereo not given), the AC50 was 11.9 µM (active).

Take `CCCCCCCCC(CO)CCCCCC` (stereo not given): the outcome was inactive.

Turning to `C=C(C)C(=O)OCCCCCCCCCCCC`, the outcome was inactive.

As for `CC(C)C(=O)OCCc1ccccc1`, the result was inactive.

In the case of `CC(c1cc(C(C)(C)C)cc(C(C)(C)C)c1O)c1cc(C(C)(C)C)cc(C(C)(C)C)c1O`, the result was inactive.

Take `CCOC(=O)C1=NN(c2ccc(Cl)cc2Cl)C(C)(C(=O)OCC)C1` (stereo not given): the result was inactive.

Turning to `Cc1c(O)cccc1O`, the result was inactive.

`Fc1ccc(Br)cc1`: the outcome was inactive.

With `CCc1cccc(C)c1N(C(=O)CS(=O)(=O)O)C(C)COC` (stereo not given), the outcome was inactive.

For the molecule `CC(C)[N+](C)(CCOC(=O)C1c2ccccc2Oc2ccccc21)C(C)C`, the outcome was inactive.

As to `CC=C(C)C(C)=O`, the result was inactive.

For the molecule `C=CC(=O)OCCCCCCCC(C)C`, the outcome was inactive.

Turning to `CC(Cl)COP(=O)(OCC(C)Cl)OCC(C)Cl` (stereo not given), the outcome was inactive.

For the molecule `O=C1CCCCCCCCCCCN1`, the outcome was inactive.

Take `CCN1CN(CC)CN(CC)C1`: the result was inactive.

`CC1(C)CC(O)CC(C)(C)N1[O]`: the result was inactive.

As for `CCCCCCOC(=O)CCCCC(=O)OCCCCCC`, the result was inactive.

With `CCCCCCCCCCCC(C)=O`, the result was inactive.

In the case of `C1CNCCN1`, the result was inactive.

The record behind these values is PubChem BioAssay (EPA / NIEHS).
